PubChem BioAssay (NCATS)
Records with an inconclusive call do not appear. Active and inactive are the calls of the source. Calls come from the whole dose curve; as a rule, active = well fitted curve in the direction sought with a large enough effect; inconclusive = small, poorly fitted or top-dose-only effect, or another doubt; inactive = no such curve, though single readings can be large; an effect the other way counts as inactive or inconclusive.

test: qHTS for Inhibitors of Plasmodium falciparum (DD2) proliferation (AID 504314);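 note: parasite DNA measured by SYBR Green fluorescence after red cell lysis; plate controls were DMSO vehicle for no effect and artemisinin wells for full effect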; conditions: P. falciparum Dd2 in erythrocytes, SYBR Green growth, 72 h; series mostly up to 6.11 µM
Outline: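 Infected RBCs, 0.3% parasitemia, 2.5% Hct; compound 72 h, 37C/5% CO2; lyse + SYBR Green I, RT overnight, dark; read ex485/em535; normalize to DMSO and artemisinin 0.29 uM.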

activity, negative = inhibition, inactive:
C[C@H]1Cc2c(COc3ccccc3)nc3c(c2CO1)CN(C(=O)NCc1ccco1)CC3 -0.216% [at 1.12 µM]
COC(=O)CCCC1=CC2=CC(=O)C(C)(OC(=O)c3cccs3)C(=O)C2=CN1c1ccc(OC)cc1 (stereo not given) 1.04% [at 1.12 µM]
COC(=O)CCCC1=CC2=C(c3ccccc3)C(=O)C(C)(OC(=O)C3CCCC3)C(=O)C2=CN1Cc1ccc2c(c1)OCO2 (stereo not given) -1.06% [at 1.12 µM]

Potency, inactive:
COC(=O)N[C@@H](C=Cc1ccccc1)C[N+](=O)[O-]
COC(=O)[C@@H]1C=C[C@H](C)[C@H](CCOc2ccccc2)O1
COc1cc2c(cc1OC)[C@@]1(c3ccccc3)CCCC[C@H]1[C@@H]2NC(=O)C(F)(F)F
COc1ccc(O[C@H]2C=C[C@@H](c3ccccc3)O[C@H]2COC(=O)NCc2cccc3ccccc23)cc1
CC(=O)O[C@H](C(=O)O[C@@H]1C[C@@H](CCC[C@H]2O[C@H](C(=O)OC(C)C)CC[C@@H]2C)O[C@@H](CC#N)C1)c1ccccc1
COC(=O)C1=C(C(=O)OC)[C@@H]2Nc3ccccc3[C@@]23C[C@@H](C(=O)OC)N(C(=O)N2CCNC2=O)C3=N1
COC(=O)[C@]1(C=C2c3ccccc3C[C@H](OC)[C@@H]2C)[C@@H]2CC=C[C@@H]21
C=C(C(C)=O)C(O)c1ccccc1 (stereo not given)
Cc1cc2c(c(=O)o1)[C@H]1O[C@](CCCCN3C(=O)c4ccccc4C3=O)(Cc3cc(C#N)ccc31)O2
CC(CCN1CCCCc2nc(C)c(C)cc21)=NO[C@H](C)c1cn([C@H](CO)Cc2ccccc2)nn1
COc1ccc2c(c1)C(=O)[C@@H](OC(=O)NCCc1ccc(OC)c(OC)c1)[C@H](c1ccc(OC)c(Br)c1)O2
C=CC[C@@]1(c2ccc(OC)cc2)Oc2ccccc2C2=NCCN=C21

test: qHTS for Inhibitors of Plasmodium falciparum (GB4) proliferation (AID 504315);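 note: 0% = DMSO vehicle and -100% = 0.29 µM artemisinin control; nearly all actives have a fitted effect of over 50% in size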; conditions: P. falciparum GB4 in erythrocytes, SYBR Green DNA, 72 h; series mostly up to 6.7 µM
Outline: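 Erythrocytes infected with P. falciparum line (0.3% parasitemia, 2.5% hematocrit final) incubated with compounds 72 h at 37 °C, 5% CO2; SYBR Green lysis buffer added, fluorescence read next day. Normalized to 0.29 uM artemisinin and DMSO.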

Potency, inactive:
COC(=O)c1cc(C(=O)OC)n2c(C)cc3ccccc3c12
C[C@H]1Cc2c(COc3ccccc3)nc3c(c2CO1)CN(S(=O)(=O)c1ccc2c(c1)OCCN2C)CC3
Cc1cc2c(c(=O)o1)[C@H]1O[C@](c3ccsc3)(Cc3c1ccc1ccccc31)O2
CCCC[C@]12Cc3cc(C#N)ccc3[C@H](O1)c1c(cc(C)n(-c3ccccc3)c1=O)O2
CC1(C)OCC([C@H](O)C2=CCCCC2=O)CO1
C[C@@H]1CC2CCCC2[C@]2(O1)C(=O)Nc1ccccc12 (stereo not given in full)
COC(=O)[C@H]1[C@@H](c2ccccc2)NC(=O)N(CCc2cc(OC)c(OC)c(OC)c2)[C@@H]1C
CCOC(=O)CCN1C(=O)[C@@H]2[C@H]3[C@H](O)[C@H](O)CC(=NNC(=O)OCc4ccccc4)[C@@H]3CC[C@H]2C1=O
COC(=O)CCC(=O)OC1(C)C(=O)C=C2C=C(C3CC3)N(c3ccc(CO)cc3)C=C2C1=O (stereo not given)
COc1ccc([C@]23Cc4cc(C#N)ccc4[C@H](O2)C2=C(CC4(CCCCC4)OC2=O)O3)cc1
C#CCCCON=C1C[C@@H](O)[C@H](O)[C@H]2[C@@H]3C(=O)N(Cc4ccccc4)C(=O)[C@@H]3CC[C@H]12
COc1ccc(O[C@H]2C=C[C@@H](c3ccccc3)O[C@H]2COC(=O)CCC(C)=NOC[C@@H](O)COCc2ccco2)cc1
O[C@H](CC#CCOc1ccccc1)COCc1ccccc1
CC(CCC(=O)OC[C@H]1O[C@H](C#Cc2ccccc2)C=C[C@H]1Oc1ccc(C)cc1)=NO[C@H](C)c1cn([C@H](CO)Cc2ccccc2)nn1
COc1ccc2c(c1)[C@H](C=Cc1ccccc1)[C@@H]([C@H](O)CO)O2
C[C@H]1[C@@H](C(=O)N2CCCC2)CC(=O)C(=NOCc2ccccc2)C[C@H]1c1ccccc1
COC(=O)C1=C(C(=O)OC)[C@@H]2N(C)c3ccccc3[C@@]23CCC(=O)N(Cc2cc(OC)c(OC)c(OC)c2)C3=N1
C=CCN1C(=O)CC[C@@]23C1=NC(C(=O)OC)=C(C(=O)OC)[C@@H]2N(CC#CC)c1ccccc13
C=CCC(Nc1ccc(OC)cc1)(C(=O)OCC)c1ccccc1 (stereo not given)
COc1ccc(O[C@H]2C=C[C@@H](c3ccccc3)O[C@H]2CON=C[C@@H](C)[C@H](OCc2ccccc2)C(C)C)cc1
CC(C)OC(=O)[C@H](C)NC(=O)N1CCc2nc(-c3ccccc3)c3c(c2C1)CO[C@@H](C)C3
N#Cc1ccc2c(c1)C[C@]1(c3ccsc3)Oc3c(c(=O)oc4ccccc34)[C@H]2O1
CC1(OC(=O)CCc2ccccc2)C(=O)C=C2C=C(c3ccc(C#N)cc3)N(CC3CC3)C=C2C1=O (stereo not given)
COc1ccc(OC[C@H]2CN3[C@H](c4ccc(Br)cc4)[C@H](C)CC[C@H]3C(=O)O2)cc1
C=CCOC(=O)N[C@H](c1ccc(-c2ccccc2)cc1)[C@H](C)C=CCC(=O)OC
C[C@H]1Cc2c(COc3ccccc3)nc3c(c2CO1)CN(C(=O)NCc1ccco1)CC3
COC(=O)N[C@@H](C=Cc1ccccc1)C[N+](=O)[O-]
COC(=O)[C@@H]1C=C[C@H](C)[C@H](CCOc2ccccc2)O1
COc1cc2c(cc1OC)[C@@]1(c3ccccc3)CCCC[C@H]1[C@@H]2NC(=O)C(F)(F)F
COC(=O)CCCC1=CC2=CC(=O)C(C)(OC(=O)c3cccs3)C(=O)C2=CN1c1ccc(OC)cc1 (stereo not given)
COc1ccc(O[C@H]2C=C[C@@H](c3ccccc3)O[C@H]2COC(=O)NCc2cccc3ccccc23)cc1
CC(=O)O[C@H](C(=O)O[C@@H]1C[C@@H](CCC[C@H]2O[C@H](C(=O)OC(C)C)CC[C@@H]2C)O[C@@H](CC#N)C1)c1ccccc1
COC(=O)C1=C(C(=O)OC)[C@@H]2Nc3ccccc3[C@@]23C[C@@H](C(=O)OC)N(C(=O)N2CCNC2=O)C3=N1
COC(=O)[C@]1(C=C2c3ccccc3C[C@H](OC)[C@@H]2C)[C@@H]2CC=C[C@@H]21
C=C(C(C)=O)C(O)c1ccccc1 (stereo not given)
Cc1cc2c(c(=O)o1)[C@H]1O[C@](CCCCN3C(=O)c4ccccc4C3=O)(Cc3cc(C#N)ccc31)O2
CC(CCN1CCCCc2nc(C)c(C)cc21)=NO[C@H](C)c1cn([C@H](CO)Cc2ccccc2)nn1
COc1ccc2c(c1)C(=O)[C@@H](OC(=O)NCCc1ccc(OC)c(OC)c1)[C@H](c1ccc(OC)c(Br)c1)O2
COC(=O)CCCC1=CC2=C(c3ccccc3)C(=O)C(C)(OC(=O)C3CCCC3)C(=O)C2=CN1Cc1ccc2c(c1)OCO2 (stereo not given)
C=CC[C@@]1(c2ccc(OC)cc2)Oc2ccccc2C2=NCCN=C21
